“And” between values parts separate entries of the source, which are not always exact repeats. Equal values may be shown once. In all, about 190,000 compounds went through this assay and about 1,300 (0.68%) were called active. Rule as the data show it: active = inhibition above about 50%; inactive = the rest. Many of the other results were omitted from the sample, so actives are more common in it than they were.
target: Mannose-6-phosphate isomerase (Homo sapiens) (UniProt P34949); assay: human PMI inhibitors, high substrate, primary screen, biochemical, fluorescence intensity, high mannose 6-phosphate (AID 1220); settings: recombinant PMI enzyme, coupled fluorescence intensity; at 20 µM; hits give high values
Sequence (P34949 whole entry, looked up): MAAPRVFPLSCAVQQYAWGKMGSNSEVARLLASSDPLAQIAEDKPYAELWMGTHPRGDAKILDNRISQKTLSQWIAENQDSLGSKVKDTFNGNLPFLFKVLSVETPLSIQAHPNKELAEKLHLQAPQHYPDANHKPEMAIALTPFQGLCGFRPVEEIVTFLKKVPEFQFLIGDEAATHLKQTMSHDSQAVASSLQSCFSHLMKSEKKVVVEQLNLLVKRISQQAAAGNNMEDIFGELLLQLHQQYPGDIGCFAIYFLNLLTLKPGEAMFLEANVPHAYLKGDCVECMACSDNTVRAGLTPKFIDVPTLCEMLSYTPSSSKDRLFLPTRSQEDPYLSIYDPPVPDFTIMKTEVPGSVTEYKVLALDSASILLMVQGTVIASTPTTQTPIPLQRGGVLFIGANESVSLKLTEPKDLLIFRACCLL

inhibition, inactive:
O=C(Nc1nc2ccc(F)cc2s1)C1CCN(S(=O)(=O)c2cc([N+](=O)[O-])ccc2Cl)CC1 13.7%, COc1cc(C2Nc3ccc4ncccc4c3C3=C2C(=O)CCC3)cc(OC)c1O (stereo not drawn) 42.6%, COc1ccc(NC(=O)c2ccco2)cc1S(=O)(=O)N1CCOCC1 -7.3%, CN(C)c1nc(OCCNC(=O)Nc2ccc(Cl)cc2)nc(N(C)C)n1 1.2%, CCN(CC)c1ccc(/C=N/N2CCN(Cc3cccc4ccccc34)CC2)c(O)c1 30.7%, O=C(CN1CCSCC1)N/N=C/c1ccc(F)c(F)c1 -7.6%, Fc1ccc(CNC(=S)NC2CCCCC2)cc1 8.4%, Cn1ccnc1Sc1cc(NCCCO)c([N+](=O)[O-])c2nonc12 24.2%, CCN(CC)C(=O)Cn1cc(S(=O)(=O)CC(=O)NCCc2ccc(OC)c(OC)c2)c2ccccc21 20.4%, Cc1ccc(Cl)cc1N1CCN(C(=O)CCC(=O)O)CC1 -5.1%, Cc1ccnc(NC(c2cccnc2)c2ccc3cccnc3c2O)c1 (stereo not drawn) 18%, CCOC(=O)c1ccc(Cn2cnc3ccccc3c2=O)cc1 11.7%, CCSc1nc(C(F)(F)F)cc(=O)n1-c1ccccc1 -9.6%, COc1cc(C2C(C#N)=C(N)OC3=C2C(=O)CC(C)(C)C3)c([N+](=O)[O-])cc1OC (stereo not drawn) 49.6%, CCOC(=O)N1CCN(Cc2c(NC(=O)c3ccco3)sc(C)c2C)CC1 3.6%, COc1ccc(N2C(=O)N(Cc3cccc(F)c3)c3ccccc3S2(=O)=O)cc1 0.3%, Cc1cc(N2CCOCC2)nc2ccc(NC(=O)C3CCC(C)CC3)cc12 (stereo not drawn) 0.8%, CCOC(=O)N1CCC2(CC1)C(C#N)=C(N)Oc1c2c(C)nn1-c1cccc(Cl)c1 -99.5%, O=S(=O)(c1ccccc1)c1nc(NCc2cccnc2)sc1Cl -5.8%, COc1ccc(OC)c(C2CC(=O)N3CN(c4ccccc4F)CSC3=C2C#N)c1 (stereo not drawn) 17.1%, Oc1ccc2ccccc2c1CN1CCN(c2ccccc2F)CC1 29.8%, COc1ccc(CNC(=O)CN(c2ccccc2)S(=O)(=O)c2ccccc2[N+](=O)[O-])cc1 -11.2%, Cc1ccc(NC(=O)c2cc(S(=O)(=O)N3CCCCC3)ccc2N2CCOCC2)cc1F 9.5%, CCn1c(C(C)NC(=O)Cc2ccccc2)nc2ccccc21 (stereo not drawn) -0.2%, Fc1ccc2nc(C3CCN(Cc4nc(CC5CC5)no4)CC3)[nH]c2c1 -5.1%, NS(=O)(=O)c1ccc(NC(=S)NCc2ccc3c(c2)OCO3)cc1 17.1%, c1ccc(COc2cccc(CNn3cnnc3)c2)cc1 0.5%, COc1cc(NC(=O)CSc2nc(C)c(C)c(C)n2)c(C)cc1[N+](=O)[O-] -6.6%, COc1ccc(NC(=S)Nc2ccc3cn[nH]c3c2)cc1 48.7%, CCOC(=O)C1CCN(C(=S)Nc2cc(C)ccc2C)CC1 7.3%, C#CCOCCOCCOCCNc1nc(N2CCN(C(=O)Cn3cc(CCCN=C(N)N)nn3)CC2)nc(N2CCN(C(=O)[C@H]([C@@H](C)CC)n3cc(CCCN=C(N)N)nn3)CC2)n1 -53.5%, CC1Cc2ccccc2N1c1ncnc2c1nnn2Cc1ccccc1Cl (stereo not drawn) -1.3%, COc1ccccc1CNc1nc2nc3c(c(=O)n2[nH]1)CCC3 4.2%, CCOC(=O)Cc1csc(NC(=O)NC2(C(F)(F)F)Oc3ccccc3O2)n1 21.4%, COc1cc(/C=C2\SC(c3ccc(C)cc3)=NC2=O)cc(OC)c1O 26.7%, COc1ccc2c(c1)[nH]c1c(=O)n(Cc3ccco3)cnc12 20.7%, Cc1cccc(N2CCC(N3CCN(C4CCCCC4)C(CCO)C3)CC2)c1C (stereo not drawn) 22.8%, Cc1ccc(NC(=S)Nc2ccc3cn[nH]c3c2)c(C)c1 44%, COc1ccc2c(c1)C(=O)/C(=C/C=C/c1ccccc1)CC2 33.4%, O=c1[nH]c(SCC2CCCCO2)nc2ccccc12 (stereo not drawn) -2.3%, CCOc1ccc(CCNC(=O)COC(=O)c2cccnc2OCC)cc1OCC 14.4%, COc1cc(C(=O)O/N=C(\N)c2ccc([N+](=O)[O-])cc2)cc(OC)c1OC 5.3%, O=C(COC(=O)[C@H](Cc1ccccc1)NC(=O)c1ccco1)NC(c1ccccc1)c1ccccc1 11.5%, Cc1ccc(C2C3CN(C(C)C)CC=C3C(C#N)=C(N)C2(C#N)C#N)cc1 (stereo not drawn) 24.4%, O=Cc1cc2ccccc2nc1SCCCF 4.2%, c1cnc2c(c1)ccc1cccnc12 -13% and -7.3%, CCOC(=O)c1c(C)[nH]c2cc(Br)c(O)cc12 2.1%, COc1ccc(C2C(C#N)=C(N)Oc3cc(C)n(CCN4CCOCC4)c(=O)c32)cc1OC (stereo not drawn) -0.4%, Cc1ccc(S(=O)(=O)N2CCCC2C(=O)Nc2nc3ccccc3s2)cc1 (stereo not drawn) 17.6%, CCOCCn1c(=NC(=O)/C=C/c2ccccc2Cl)sc2cc(NC(C)=O)ccc21 2.9%, CCOC(=O)N1CCC(N2Cc3cccc(C(=O)Nc4ccc(F)cc4)c3C2=O)CC1 -3.9%, COc1ccc(-c2nc(NC(=O)Cn3c(=O)oc4ccccc43)sc2C)cc1 16.1%, CCn1c(-c2ccccc2Cl)nn(CC(=O)Nc2cc(Cl)ccc2Cl)c1=S 4.7%, COc1ccc(C2CCCN2C(=S)Nc2ccc(C)cc2Cl)cc1OC (stereo not drawn) 2.1%

inhibition, active:
Cc1[nH][nH]c(=O)c1C(c1c(C)[nH][nH]c1=O)c1cn(Cc2cccc3ccccc23)c2ccccc12 56%, Cc1nc2c3cc(F)ccc3n(Cc3ccc(F)cc3)c2s1 53.2%, N#CC1(C#N)CC(C=O)=C(N)C1(C#N)CC(=O)c1ccc(F)cc1 (stereo not drawn) 52.8%, CCCN1C(=O)/C(=C\C=C2/C=CN(CC)c3ccccc32)SC1=S 65.3%, Cc1noc(C)c1S(=O)(=O)N1CCC(C(=O)NCCCN2CC(C)CC(C)C2)CC1 (stereo not drawn) 54.6%, O=C(CNCc1ccccn1)Nc1cc(S(=O)(=O)N2CCCCC2)ccc1Cl 55.4%, CCOc1cc(NC(=S)NCC2CCCO2)c(OCC)cc1NC(=O)c1ccccc1F (stereo not drawn) 53.9%, CC1(C)CC(=O)C(C2c3ccccc3Oc3ccccc32)C(=O)C1 52.9%, COc1cc(C(Nc2ccccn2)c2ccc3ccc(C)nc3c2O)cc(OC)c1O (stereo not drawn) 62.2%, Cc1nc(SCC(=O)c2ccccc2)n[nH]1 51.2%, Cc1ccc2cccc(OC(=O)/C=C\c3ccccc3)c2n1 60.1%, COc1ccccc1/C=C/C1=NC(=C\N(C)C)/C(=O)O1 56.8%, Cc1nc2ccc(NC(=S)N3CCC(C)CC3)cc2nc1C 55.4%, CN1C(=O)N(C)c2ccc(C=O)c3cccc1c23 63.6%

From PubChem BioAssay AID1220 (Sanford-Burnham Center for Chemical Genomics, 2008)
